Assay results published in PubChem BioAssay AID1671190 (National Center for Advancing Translational Sciences (NCATS), 2021).
The whole screen tested about 580,000 compounds, of which about 6,100 (1.1%) were called active. About 15% were inconclusive and are not listed. The call rests on the fitted dose curve; in most records, active means well fitted inhibition curve with a large enough effect; inconclusive means small, poorly fitted or top-dose-only effect, or another doubt; inactive means no such curve, though single readings can be large or run the other way. The list comes from a sample in which actives are over-represented; it also holds similar structures and randomly drawn compounds.

target: Polyunsaturated fatty acid lipoxygenase ALOX12 (Homo sapiens) (UniProt P18054); experiment: Primary qHTS assay for inhibitors of human arachidonate 12S-lipoxygenase (ALOX12): Round 2; conditions: purified 12hLO, xylenol orange hydroperoxide absorbance; series mostly up to 108 µM; activity change, negative = inhibition: at the top concentration
Sequence (P18054 whole entry, looked up): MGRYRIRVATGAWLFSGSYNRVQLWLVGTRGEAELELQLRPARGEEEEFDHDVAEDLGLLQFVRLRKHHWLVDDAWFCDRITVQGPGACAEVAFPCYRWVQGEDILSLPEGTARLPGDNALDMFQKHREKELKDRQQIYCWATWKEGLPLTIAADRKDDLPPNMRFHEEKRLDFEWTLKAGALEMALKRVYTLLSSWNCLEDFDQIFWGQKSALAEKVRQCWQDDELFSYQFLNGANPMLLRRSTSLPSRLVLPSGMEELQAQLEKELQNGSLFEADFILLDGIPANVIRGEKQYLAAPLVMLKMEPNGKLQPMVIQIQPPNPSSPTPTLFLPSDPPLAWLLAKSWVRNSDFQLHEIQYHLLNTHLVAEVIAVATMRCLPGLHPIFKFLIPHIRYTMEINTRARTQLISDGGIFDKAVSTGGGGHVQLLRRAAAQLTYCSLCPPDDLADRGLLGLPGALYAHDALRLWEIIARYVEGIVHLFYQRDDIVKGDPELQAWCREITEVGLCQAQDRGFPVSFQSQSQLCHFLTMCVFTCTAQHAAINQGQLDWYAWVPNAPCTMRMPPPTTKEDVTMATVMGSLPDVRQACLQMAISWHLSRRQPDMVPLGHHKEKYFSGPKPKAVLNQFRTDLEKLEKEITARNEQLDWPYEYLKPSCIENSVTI
Summary of the method: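 Purified human 12hLO at 150 nM in 25 mM Hepes, 0.01% Triton X-100, pH 7.0, preincubated 15 min at room temperature with compound. Reaction started with 40 uM arachidonic acid, 30 min at room temperature. Hydroperoxide measured by Fe-xylenol orange, 573/405 nm absorbance ratio.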
On the % scale 0 is the no-effect control and ±100 the full control effect; potency means the concentration at half of the fitted maximal effect.

Activity change, negative = inhibition, inactive:
COc1cc(C2/C(=C(\O)c3ccc4c(c3)CC(C)O4)C(=O)C(=O)N2c2nnc(C)s2)cc(OC)c1OC (configuration not stated) -22.7%
Cc1ccc(C2(C(=O)N3C[C@@H](CN4CCCCC4)[C@@H](CO)C3)CC2)cc1 -8.28%
Cc1ccccc1CN(C)C(C)c1nc(-c2cccs2)no1 (configuration not stated) 11%
Cc1ccc(NC2(C#N)C(=O)Nc3ccccc32)cc1 (configuration not stated) 0%
CCCc1cc(=O)[nH]c(SCc2ccc(C#N)cc2)n1 0%
CN(CC1CCOC1)C(=O)Nc1cc(F)c(F)c(F)c1 (configuration not stated) 6.34%
COc1ccc(-c2cc(N3CCN(C(=O)c4cc(OC)cc(OC)c4)CC3)n[nH]2)cc1 55.9%
Cc1ccc(NC(=O)CCC(=O)c2ccc(Br)cc2)cc1 0%
Cc1ccc2[nH]cc(C(C(=O)O)N3CCN(c4ccccc4)CC3)c2c1 (configuration not stated) 69.7%
NS(=O)(=O)c1ccc2nc(NC(=O)COc3ccccc3)sc2c1 2.54%
COc1ccc(-c2nc3ccncc3[nH]2)cc1 43.2% [at 176 µM]
CS(=O)(=O)Nc1ccc([C@H]2OCC(=O)N(C3CCOCC3)[C@@H]2CO)cc1 10.1% [at 176 µM]
Cc1[nH]c2ccccc2c1C(=O)C(=O)NC(C)CCc1ccccc1 (configuration not stated) -38.1%
Cc1ccnc(-c2cccc([N+](=O)[O-])c2)[n+]1[O-] -31.8%
CCc1nnc2sc(-c3cccc(NC(=O)Cc4ccccc4)c3)nn12 9.63%
C=CCSc1nc2c(c(=O)[nH]c(=O)n2C)n1Cc1cccc(C)c1 -77.9%
CCN(CC)S(=O)(=O)c1ccc(N2CCOCC2)c(NC(=O)CC2CCCC2)c1 27.8%
O=C(COC(=O)c1cc2ccccc2cc1O)Nc1ccc(Cl)cc1C(F)(F)F 6.37%
C[C@@H](NC(=O)COc1ccccc1)c1c(-c2ccc(F)cc2)noc1C(=O)O 10.6% [at 176 µM]
COc1ccc(OCCSC(C)C(N)=O)cc1 (configuration not stated) 0.76%
CC(C)CC(CC(C)C)=NNC(=O)COc1ccc(C#N)cc1 -15.3%
N#Cc1cccc(NC(=O)CSc2nnc(Cc3ccccc3)o2)c1 -6.14%
CCN(CC)C(=O)[C@@H](C)C1CC[C@@]2(C)Cc3sc(N)nc3[C@@H](C)[C@@H]2[C@H]1O (some centres not stated) 48% [at 176 µM]
CCc1c(C)sc(NC(=O)C2c3ccccc3Oc3ccccc32)c1C(=O)OC(C)C 0%
CCOC(=O)CSc1nnc(CNC(=O)c2cccs2)n1-c1ccccc1 15.4%
Cc1noc(-c2ccc(OC(F)(F)F)cc2)c1C(=O)NCc1ccc2c(c1)OCO2 47.3%
Cc1cnc(CNc2nc(-c3cccnc3)nc3ccccc23)cn1 -15.3%
COc1ccc2c(C)c(-c3cccc4ccccc34)c(=O)oc2c1 -4.87%
CCCNC(=O)N1CCC(N(C)C2CCOCC2)CC1 63.3%
COC(=O)c1ccc(C(=O)OC(C)C(=O)C23CC4CC(CC(C4)C2)C3)cc1 (configuration not stated) 8.3%
CCCNC(=O)C(C)OC(=O)c1cc(=O)[nH]c2ccccc12 (configuration not stated) -59.8%
CC(=O)CCc1ccc(OCC(O)CNC(C)(C)CO)cc1 (configuration not stated) 18.8%
CCOc1ccc(OCC)c(NS(=O)(=O)c2ccc3[nH]c(=O)ccc3c2)c1 -14.5%
CCOC(=O)c1c(NC(=O)C2(C)Cc3ccccc3C(=O)O2)sc2c1CCCC2 (configuration not stated) -14.7%
COc1ccc(CC(=O)Nc2ccc(-c3nc4ccccc4s3)c(C)c2)cc1 -8.77%
COC(=O)c1ccc(CNC(=O)Cn2cc(C)c(=O)[nH]c2=O)cc1 -9.15%
CCC1(C)Cc2c(sc3nnn(CC(=O)Nc4ccc(Cl)cc4)c(=O)c23)CO1 (configuration not stated) 5.01%
N#Cc1ncn(CCC(=O)Nc2ccc(F)c(F)c2)n1 -16.6%
CCc1nnc(SCC(=O)Nc2ccccc2OC)n1-n1cccc1 0.0227%
CN(c1ccccc1)c1cc(=O)c2ccnc(-c3ccc(CO)cc3)c2o1 -12.8% [at 176 µM]

Potency, inactive:
COc1cc(C2/C(=C(\O)c3ccc4c(c3)CC(C)O4)C(=O)C(=O)N2Cc2ccco2)ccc1O (configuration not stated)

Potency, active:
Cc1cc2nc(-c3ccco3)c(Cc3cccc(F)c3)n2c(C)c1Br 11.2 µM
COCCN1C(=O)C(O)=C(C(=O)c2ccc(C)o2)C1c1ccc(O)c(OC)c1 (configuration not stated) 17.8 µM
O=C(NC(=S)NC1CCCCC1)c1ccc(Cl)cc1 2.82 µM
CC[C@@H]1Cc2cc(O)ccc2C2=C1c1ccc(O)cc1C[C@H]2CC 50.1 µM
COc1c(O)cc2oc(-c3ccc(O)c(O)c3)cc(=O)c2c1O 31.6 µM
CCCOC(=O)c1cc(NC(=O)c2cc(Cl)c(OC)c(Cl)c2)ccc1N1CCOCC1 5.62 µM
O=S1(=O)CC(N2CCN(CCO)CC2)CN1Cc1cn(Cc2ccc(Cl)cc2)nn1 (configuration not stated) 25.1 µM
COc1ccc(Nc2ccccc2)cc1 35.5 µM
CCc1nn2c(=O)cc(CNc3cccc(C(=O)NC4CC4)c3)nc2s1 10 µM
COC(=O)c1ccc2nc(-c3cccc(Br)c3)c(Cc3ccc(OC)cc3C)n2c1 7.94 µM
CC1CCN(c2nc3ccccc3nc2C(C#N)S(=O)(=O)c2cccc(Cl)c2)CC1 (configuration not stated) 11.2 µM
